Screen size: about 68,000 compounds; about 2,700 (4%) showed an effect of 50% or more. The sample as a whole holds a higher share of strong results than the screen did.

The test system of the experiment is Plasmodium berghei. Put plainly: Screen against P. berghei liver stage (PbLuc), transformed with Luciferase, at 2uM. Format: functional, HepG2. The settings on record: tested at 2 uM.
`c1ccc(-c2noc(C3CCN(CCn4cccn4)CC3)n2)cc1`: the INHIBITION is on record as 43.44%.
As for `CC(C)(O)CSCCNC(=O)c1cc(F)ccc1F`, the figure is 35.56%.
As for `Cc1nn(CCC#N)c(C)c1CCC(=O)N(C(C)C)C1CC1`, the figure is 52.6%; as for `Cc1nnc(CSc2ccccn2)o1`, -43.6%.
As for `CCOC(=O)CN1C(=O)CN(S(C)(=O)=O)CCC(OC)c2ccccc21` (stereo unspecified), the figure is 12.44%.
`CCS(=O)(=O)CC(=O)Nc1ccccc1N1CCc2ccccc21`: the INHIBITION is 6.07%.
As for `CCc1ocnc1C(=O)N1CCCC1c1noc(C2CC2)n1` (stereo unspecified), the figure is 43.85%.
`CNS(=O)(=O)Cc1cccc(CNc2ccc(C#N)cn2)c1`: the INHIBITION is 19.12%.
`COc1cc(N2CCC(c3nccn3Cc3cccnc3)CC2)ncn1`: the INHIBITION worked out at 5.82%.
The same measure for `N[C@H]1CN(C(=O)Cc2ccc(Cl)c(Cl)c2)C[C@@H]1C1CC1`: 4.72%; for `CCN(Cc1cccc(-c2ccncc2)c1)S(C)(=O)=O`: 63.1%; for `O=C1C[C@H]2[C@@H](CCN2C(=O)Cc2ccccc2)N1Cc1cccnc1`: 30.4%.
The same measure for `Cn1nc2c(cc1=O)CN(Cc1nc(-c3ccco3)no1)CC2`: -0.05%; for `Cc1nc(CO[C@H]2CN(C(=O)c3cccn3C)[C@@H]3COC[C@H]23)cs1`: 36.75%; for `Cc1nc(N)sc1C(=O)N1CCCC(c2nccn2CCCN(C)C)C1` (stereo unspecified): 29.02%.
As for `COCC1Cn2nnc(-c3cnn(C)c3)c2CN1Cc1ccc(C)o1` (stereo unspecified), the INHIBITION was 56.76%.
As for `O=C(CSc1ccc2c(c1)OCCO2)NS(=O)(=O)c1cccnc1`, the figure is 16.95%; as for `Cc1ccccc1N1CCCN(c2ccncn2)CC1`, 53.45%; as for `O=C(Cc1ccccn1)N1CCc2nc(-c3cnccn3)nc(O)c2C1`, 41.31%.
As for `COC(=O)c1ccc(CN2CCC(c3n[nH]c(C)n3)CC2)s1`, the figure is -54.89%; as for `CCN1CCC(NC(=O)CN2CCCC2Cn2nc(C)nc2C)CC1` (stereo unspecified), -2.82%.
For the molecule `CN1CCOC(C(=O)N(C)c2ccc3c(c2)CCO3)C1` (stereo unspecified), the INHIBITION is recorded as -30.56%.
As for `CC[C@H]1CN(S(=O)(=O)c2ccc(OC)cc2)CC[C@H]1CC(=O)O`, the figure is 45.73%.
On to `O=C(c1ccc(Cl)o1)N1CCCC(c2cc(C(F)(F)F)[nH]n2)C1` (stereo unspecified), for which the INHIBITION was -102.06%.
As for `CC(C)(C)C(=O)N1CCCC1c1nc(O)cc(-c2ccccn2)n1` (stereo unspecified), the figure is -10.16%; as for `Oc1cc(CN2CCCCC2c2cccnc2)nc2c(F)cccc12` (stereo unspecified), 57.75%; as for `c1cncc(-c2noc(CN3CCOC(Cn4cccn4)C3)n2)c1` (stereo unspecified), -0.12%.
The same measure for `O=C(O)c1cc(C2=CCCCC2)cc(S(=O)(=O)NCc2ccccn2)c1`: 40.88%; for `c1ccc(CN2CCc3ncnc(C4CC4)c3CC2)cc1`: 14.13%.
For `CCCS(=O)(=O)NC(=O)c1ccc(-n2nc(C)cc2C)cc1`, the INHIBITION is listed as 59.04%.
As for `O=C1CC(NCc2ccncc2)CN1Cc1cccc(F)c1` (stereo unspecified), the figure is -12.82%.
As for `Cc1noc(C(C)C)c1C(=O)NCCC(=O)N1CCCCC1`, the figure is 11.57%.
Take `CC(C)CN(C)Cc1nc2c(cnn2C)c(=O)[nH]1`: the INHIBITION is given as -29.44%.
As for `Cc1nc2ccc(Cl)cn2c1CN1CCN(S(=O)(=O)N2CCCC2)CC1`, the figure is -21.9%.
The same measure for `Cc1nccc(N2CCCC(C)(C(=O)NC3CCCC3)C2)n1` (stereo unspecified): 1.42%.
As for `Cc1nnc(NC(=O)NC2CCCc3c2cnn3CCO)s1` (stereo unspecified), the INHIBITION stood at 53.57%.
Take `CS(=O)(=O)N1CC2(CCN(C(=O)c3ccncc3)CC2)c2ccccc21`: the INHIBITION worked out at 9.53%.
As for `Cc1cccc(-c2nc(CN3CC(n4nc(C)cc4C)C3)no2)c1`, the figure is 51.31%; as for `CCCN1CCN(C(=O)c2scnc2C)CC1`, -21.84%.
The same measure for `CN(C)C(CNC(=O)NCc1cc[nH]n1)c1ccco1` (stereo unspecified): 53.61%; for `CNC(=O)c1cccc(CNC(C)c2cc(Cl)ccc2OC)c1` (stereo unspecified): 19.81%.
As for `COC(=O)c1ccc(C(=O)NS(=O)(=O)c2cncc(Br)c2)cc1`, the figure is -8.83%; as for `Cc1csc(N2CCN(C(=O)C(C)n3cncn3)CC2)n1` (stereo unspecified), 4.18%; as for `Cc1cccc(C2(CNC(=O)c3ccnc(N(C)C)c3)CCOCC2)c1`, -3.96%.
As for `COCC(=O)N1CCN(S(=O)(=O)c2cccs2)[C@H]2CS(=O)(=O)C[C@H]21`, the INHIBITION was 18.77%.
As for `CCN1CCN(C(=O)c2scnc2C)CC1`, the figure is -25.82%; as for `O=C(O)c1cnc(N2CCC(c3nccn3CC3CC3)CC2)c(Cl)c1`, 60.39%.
The same measure for `Cc1ccccc1N1CCN(c2ccncn2)C(C)C1` (stereo unspecified): -90.79%.
Turning to `Cc1c(F)cccc1CN1CCn2nc(CNC(=O)N(C)C)cc2C1`, the INHIBITION is given as 21.08%.
As for `O=C(N[C@@H]1CC[C@@H](N2CCCC2)[C@@H]1O)c1cc2ccccc2[nH]1`, the figure is 51.88%; as for `CCN(CC)C1CCN(C(=O)c2cc(-n3cccn3)ccc2Cl)CC1`, -16.01%.

Source of the values: ChEMBL document CHEMBL4513216, “Probing the Open Global Health Chemical Diversity Library for Multistage-Active Starting Points for Next-Generation Antimalarials” (ACS Infect Dis, 2020).
